# High-throughput results (PubChem BioAssay)
# Most compounds without a hit are left out; they make up all but 3.4% or so of the library.
# GPR151 activ: activates the human receptor GPR151 | Q8TDV0 | PathHunter beta-arrestin GPR151 cells, luminescence | activation, % at 11.2 µM | hit rate 1% among 650,000; in the data active = activation above about 4.9%
# FBW7 act: activators of human E3 ligase FBW7 | AlphaScreen FBW7–phospho-cyclin E peptide binding, activator screen | Q969H0 | normalized activity (activation), % at 26.1 µM | hit rate 0.13% among 650,000; in the data active = normalized activity above about 1.9%;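 also: purified mutant Fbw7 with reduced substrate affinity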
# MITF inh: inhibitors of human MITF; hit rate 0.91% among 650,000; inhibition, % at 2.6 µM; AlphaScreen MITF homodimerization, bead proximity signal; AID 1259374; in the data active = inhibition above about 50%
# Target sequence (O75030 whole entry, looked up): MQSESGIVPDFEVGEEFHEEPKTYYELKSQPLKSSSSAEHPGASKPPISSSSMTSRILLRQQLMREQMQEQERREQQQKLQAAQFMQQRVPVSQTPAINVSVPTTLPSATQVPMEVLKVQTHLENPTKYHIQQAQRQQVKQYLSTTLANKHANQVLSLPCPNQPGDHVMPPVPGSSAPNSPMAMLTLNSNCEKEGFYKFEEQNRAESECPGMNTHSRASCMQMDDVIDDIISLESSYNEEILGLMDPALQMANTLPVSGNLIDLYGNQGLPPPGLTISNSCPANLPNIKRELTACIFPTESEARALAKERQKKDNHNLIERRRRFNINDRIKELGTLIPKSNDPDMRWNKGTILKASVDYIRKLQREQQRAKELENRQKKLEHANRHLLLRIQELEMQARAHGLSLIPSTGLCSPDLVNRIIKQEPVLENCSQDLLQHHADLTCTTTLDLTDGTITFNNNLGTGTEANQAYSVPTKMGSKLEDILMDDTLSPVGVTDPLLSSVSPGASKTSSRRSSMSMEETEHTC
# TEAD-YAP block: TEAD-YAP interaction inhibition | HEK-TIYL cells, TEAD-Gal4/YAP UAS-luciferase luminescence | inhibition, % at 9.12 µM | hit rate 1.4% among 640,000; in the data active = inhibition above about 32%
# GPR151 conf act: human GPR151 activation, confirmation screen. 6,700 tested, under 10 active. AID 1508609. activation, % at 11.2 µM. shares compounds with GPR151 activ. GPR151 PathHunter beta-arrestin cells, luminescence, 90 min; % of EA-reagent control over plate median;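 active = mean percent activation across replicates above the confirmation screen cutoff of 4.91%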
# GPR119 counter: GPR119 activation, counter-screen for GPR151 activators. activation, % at 11.2 µM. shares compounds with GPR151 activ. hit rate 0.3% among 6,700. GPR119 PathHunter beta-arrestin cells, luminescence, 90 min; 0 = compound-well median, 100 = enzyme-acceptor control;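 active = mean percent activation in the counterscreen above 29.09%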;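 also: counterscreen on off-target GPR119 to flag nonselective hits from the GPR151 activator screen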
# Hits are given with their value; i = inactive; nt = not tested or not shown.
SMILES,GPR151 activ,FBW7 act,MITF inh,TEAD-YAP block,GPR151 conf act,GPR119 counter
Cc1ccc(C(=O)Nc2ccc3c4c2C2C=CCC2CN4CC2CC=CC32)cc1 (stereo unspecified),i,i,i,i,nt,nt
CCn1c(C(=O)O)c(CC(=O)NCC2COc3ccccc3O2)c2ccccc21 (stereo unspecified),i,i,i,i,nt,nt
CC1=C(C(=O)Nc2ccc(C)cc2C)C(c2cccc(Cl)c2)NC(=O)N1 (stereo unspecified),i,i,i,i,nt,nt
O=C1NC(=O)N(c2ccc(OCc3ccccc3)cc2)C(=O)/C1=C\c1cccc(O)c1,i,i,i,i,nt,nt
CCOc1cc(CN2CCC3(CCC(CNC(=O)C(C)C)O3)CC2)ccc1O (stereo unspecified),i,i,i,i,nt,nt
CN1CCN(C(=O)c2cc(S(=O)(=O)N3CCCCC3)c[nH]2)CC1,5.3,i,i,i,i,i
O=S(=O)(Nc1ccc(-c2nc3ccccc3[nH]2)cc1)c1ccc(-n2cccn2)cc1,5.8,i,i,i,i,i
O=c1c(=O)n(OCc2ccccc2)c2ccccc2n1O,i,i,i,i,nt,nt
CCOC(=O)c1sc2ncn(CC(=O)N(c3ccccc3)C(C)C)c(=O)c2c1C,i,i,i,i,nt,nt
C/C(=N\Nc1ccc(C#N)cc1[N+](=O)[O-])c1ccc(Br)cc1,i,i,i,i,nt,nt
COc1ccc(-c2noc(CC(=O)Nc3ccc(C(C)C)cc3)n2)cc1,6.0,i,i,i,i,i
O=C(NC(=S)Nc1ncccc1O)c1ccccc1Br,7.6,i,i,i,i,i
CCOCCn1c(=NC(=O)C2CC2)sc2cc(S(C)(=O)=O)ccc21,8.7,i,i,i,i,i
COC(=O)c1ccc(/C=N/NC(=O)c2cc(-c3cccs3)[nH]n2)cc1,7.4,i,i,i,i,i
CCc1nc2ccc(-c3ccc4nc(CC)oc(=O)c4c3)cc2c(=O)o1,8.8,i,i,i,i,i
O=C(O)c1ccc(CNc2c(N3CCCCC3)c(=O)c2=O)cc1,7.5,i,i,i,i,i
CC(C)(C)CC(=O)NCCCS(=O)(=O)N1CCN(c2ccc(F)cc2)CC1,6.6,i,i,i,i,i
Cc1ccc(O)c(N=Nc2ccc(S(=O)(=O)O)cc2)c1,i,i,i,i,nt,nt
CN(C)C(=O)CN1CCN(c2nc3nonc3nc2N2CCCCCC2)CC1,4.9,i,i,i,i,i
O=C(c1ccccc1F)N1CCN(Cc2ccccc2Cl)CC1,i,i,i,i,nt,nt
CCCCN(C)S(=O)(=O)c1ccc(C(=O)Nc2ccc3sc(C)nc3c2)cc1,5.2,i,i,61.0,i,i
CC(C(=O)Nc1ccc(F)c(F)c1)N(c1ccc(Cl)cc1)S(C)(=O)=O (stereo unspecified),i,i,i,i,nt,nt
O=C(/C=C/c1ccccc1Cl)Nc1ccc2c(c1)C(=O)NC2=O,i,i,i,i,nt,nt
Nc1cc2c(cc1C(=O)c1cccc(Br)c1)OCCO2,5.4,i,i,i,i,i
CCOCCCNCc1c(C(=O)O)n(Cc2ccc(F)cc2Cl)c2ccccc12,i,i,i,i,nt,nt
SMILES,GPR151 activ,FBW7 act,MITF inh,TEAD-YAP block,GPR151 conf act,GPR119 counter
CC(C)CNC(=O)CCC1=NS(=O)(=O)c2ccccc2N1,i,i,i,i,nt,nt
FC(F)(F)c1ccc(Cn2cnc3c(NC4CC4)nc(-c4ccc(N5CCOCC5)nc4)nc32)cc1,8.0,i,i,i,i,i
O=C1c2ccncc2C(=O)N1c1ccc(F)cc1,5.9,i,i,i,i,i
CC(=O)NC1=NC(=O)/C(=C/c2ccc(OCc3ccc([N+](=O)[O-])cc3)cc2)S1,5.0,i,i,i,i,i
CCOc1ccc(CN2CCC(C(=O)NCC3CCCO3)CC2)cc1 (stereo unspecified),i,i,i,i,nt,nt
CCCCCCn1c(Br)nc2c1c(=O)[nH]c(=O)n2C,i,i,i,i,nt,nt
O=C(NCc1ccccc1)c1ccnc(-c2cccs2)c1,i,i,i,i,nt,nt
CC1(C)CC(N2C(=N)/C(=C3/Nc4ccccc4S3)CC2=O)CC(C)(C)N1,i,i,i,i,nt,nt
COC(=O)COc1cccc2c(=O)n(CC(=O)Nc3ccc4c(c3)OCCO4)ccc12,i,i,i,i,nt,nt
CNS(=O)(=O)c1cccc(C(=O)OCC(N)=O)c1,8.8,i,i,i,i,i
CNS(=O)(=O)c1cccc(C(=O)OCc2cc(C(C)=O)ccc2OC)c1,5.0,i,i,i,i,i
CCOC(=O)c1c(Br)sc(-c2ccccc2)c1-c1ccccc1,i,i,i,i,nt,nt
COc1ccc(SCCC(=O)Nc2ccc(Br)cc2)cc1,5.2,i,i,i,i,i
Nc1nc(Cl)nc2c1ncn2CCN1CCCC1=O,i,i,i,i,nt,nt
CN1CCN(S(=O)(=O)c2ccc(C3CCCCC3)cc2)CC1,5.3,i,i,i,i,i
COc1ccc(NC(=O)CCC2CCCCC2)c([N+](=O)[O-])c1,6.5,i,i,i,i,i
COc1ccc(C)cc1S(=O)(=O)N1CCC(C(=O)Nc2cccc(C(C)=O)c2)CC1,6.1,i,i,i,i,i
O=C(Nc1nncs1)c1cccc(I)c1,5.4,i,i,i,i,i
CCCC(=O)N1c2c(C)cccc2C(Nc2ccccc2C)CC1C (stereo unspecified),i,i,i,i,nt,nt
Brc1ccc(Oc2ccc(Oc3ccc(Br)cc3)cc2)cc1,i,i,i,i,nt,nt
COc1cccc(CNCCC2CCC(=O)N2CC(O)COc2cccc(OC)c2)c1 (stereo unspecified),i,i,i,i,nt,nt
CCCCCC1CCc2nc(/C=C/c3ccccc3)ccc2C1 (stereo unspecified),6.0,i,i,i,i,i
CC1(C)C(c2ccc(F)cc2)=[N+]([O-])C2(CCCCC2=O)N1O (stereo unspecified),i,i,i,i,nt,nt
O=C(CCCCCCN1C(=O)c2ccccc2C1=O)NN(c1ccccc1)c1ccccc1,6.2,i,i,i,i,i
COc1ccc(-n2nc(C(=O)NCC(=O)N3CCCC3)c3ccccc3c2=O)c(OC)c1,i,i,i,i,nt,nt
NC(=O)CCN(CCC(N)=O)S(=O)(=O)c1ccccc1,6.6,i,i,i,i,i
C=CCOC(=O)/C(C#N)=C/c1ccc(OCC(=O)O)cc1,i,i,i,i,nt,nt
COC(=O)c1ccc(OCC(O)CN2CCN(c3ccccc3OC)CC2)cc1 (stereo unspecified),11,i,i,i,i,i
COCC(=O)NCCNc1nc2ccc(OC)cc2cc1C#N,7.2,i,i,i,i,i
COc1ccc(CCNCc2ccc(-n3ccnc3)cc2)cc1,i,i,i,i,nt,nt
